Test results published in PubChem BioAssay (NCI).
Several values for one entry are separate records, joined by “and”; a condition that tells them apart may be missing. Identical values can stand only once. This is part of a sample that, as a whole, favours compounds with a hit. Of some 83,000 tested, about 20% had one in any assay.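 Each cell line was grown in a 96-well plate and treated with one concentration of compound for 48 hours. Values below 10 were considered active.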 Activity calls are given as the source filed them.

system: MDA-MB-468 breast; test: NCI-60 one-dose screen, 48 h (100 = growth as untreated, 0 = no growth, -100 = all killed); conditions: 10 µM unless noted

Structure (SMILES)	growth
CCOC(=O)C#Cc1c(C(=O)OCC)nnn1Cc1ccc(C(F)(F)F)cc1	-25.7% (active)
CCO/C=N/C1=C(C#N)C(c2ccc(F)cc2)c2sc3c(CC)cccc3c2O1 (stereo not given)	7.27% (active)
O=C(O)c1ccc(-n2c(=O)c3ccccc3c3ccccc3c2=O)cc1	105% (inactive)
Cc1nn(-c2ccccc2)c2nc(C)n(-c3ccc(Br)cc3)c(=O)c12	-5.99% (active)
CCCCCOc1ccc(/C=N/Nc2cc(C)nc3ccc(Br)cc23)cc1	-15.1% (active)
COc1cc(C(=O)c2cnc(-c3ccc4cc[nH]c4c3)[nH]2)cc(OC)c1OC	-23.2% (active)
O=C(Nc1ccc(OS(=O)(=O)c2ccccc2)cc1)C1CCCCC1	103% (inactive)
CCCOc1ccc(-c2nc(-c3ccc(N)cc3)cs2)cc1	110% (inactive)
COc1ccc2ccccc2c1/C=N/N1CCCCC1	113% (inactive)
CN(C)c1ccc2oc(=O)c3ccccc3c2c1	78.3% (inactive)
COc1cccc(CC(C)=C(c2ccc(OCCN(C)C)cc2)c2ccc(OCCN(C)C)cc2)c1	-61.5% (active)
COC(=O)c1c2c(c(C)[n+]([O-])c1C)C(=O)C=C(NCc1ccc(F)c(F)c1)C2=O	-78.4% (active)
CSc1nnc(-c2sc3nnc(-c4ccccc4)c(-c4ccccc4)c3c2O)o1	78.9% (inactive)
Cc1cc(N2CCN(CC(=O)Nc3ccc4c(ccn4C)c3)CC2)nc(N2CCCCCC2)n1	65.1% (inactive)
OCCNc1ccccc1	99.4% (inactive)
COc1cc(-c2nn(-c3cccc(NC(=O)c4ccc(N5CCOCC5)c(C(F)(F)F)c4)c3)cc2-c2ccncc2)ccc1Cl	-37.8% (active)
COc1cc(C2C(C#N)=C(N)Oc3cc(O)ccc32)cc(OC)c1OC (stereo not given)	-16% (active)
COc1cc(OC)cc(-c2cncn2-c2ccc(-c3nc4cc(OC)cc(OC)c4s3)cc2)c1	4% (active)
COc1cc2c(c(OC)c1OC)-c1cc(I)c(O)cc1[C@@H](NC(C)=O)CC2	-32.9% (active)
CC(=O)Nc1c(C(=O)Nc2ccccc2)sc2nc3c(cc12)C(OC(C)=O)CCC3 (stereo not given)	90.5% (inactive)

Structure (SMILES)	growth
COc1ccc(CCNc2nc(SC)nc(-c3cccc([N+](=O)[O-])c3)c2C#N)cc1OC	84.8% (inactive)
Cn1cc2c(c1)-c1nc(Nc3ccccc3)ncc1CC2	47.6% (inactive)
O=C1/C(=C\c2cn(-c3nc(N4CCOCC4)nc(N4CCOCC4)n3)c3ccccc23)c2ccccc2N1c1c(Cl)cccc1Cl	17% (inactive)
O=S(=O)(c1cccc(NC2=Nc3cccc4cccc2c34)c1)N1CCCC1	36.4% (inactive)
O=S(=O)(Oc1ccc(-c2cn3ccoc3n2)cc1)c1cccc(C(F)(F)F)c1	86.9% (inactive)
c1ccc(Cn2cc3c(c2)-c2oncc2CC3)cc1	47.2% (inactive)
CC(C)n1nc(C#Cc2cccc(NC(=O)c3cccc(C(F)(F)F)c3)c2)c2c(N)ncnc21	8.73% (active)
CCC(C)C1(C2CCCC2)NC(=O)NC1=O (stereo not given)	115% (inactive) and 121% (inactive)
COc1ccc(-c2cncnc2N)cc1OC	116% (inactive)
c1ccc2c(NCCCN3CCOCC3)c3oc4ccccc4c3nc2c1	-53.6% (active)
COc1nc2ccccc2cc1/C=C1/C=C(c2ccccc2)NC1=O	29% (inactive)
COC(=O)c1ccc2c(c1)n(Cc1ccc3ccccc3c1)c[n+]2Cc1ccc2ccccc2c1	-19% (active)
CCOC(=O)c1sc(NS(=O)(=O)c2ccccc2)nc1C	106% (inactive)
CCN(CC)CCCC(C)Nc1ccnc2cc(Cl)c(SCc3ccccc3)cc12 (stereo not given)	-88.5% (active)
CCCCN(CCCC)c1ccc(C(=N)c2ccc(N(C)C)cc2)cc1	-76.5% (active)
CSc1nc(-c2ccco2)c2c(N)[nH]nc2n1	113% (inactive)
CCN(CC)CCN1C(=O)c2c(c3c4ccccc4[nH]c3c3ccc4ccccc4c23)C1=O	79.5% (inactive)
Cc1ccc(NCc2cn(-c3ccc(C(=O)O)cc3)nc2-c2ccc(C(=O)O)cc2)cc1	120% (inactive)
Cc1nc(N)sc1Sc1nc2ccc(Cl)cc2c(=O)n1-c1ccc(Oc2ccccc2)cc1	76.6% (inactive)
C#CCOCC1CN(C)C(=O)O1 (stereo not given)	118% (inactive)
